The results in this text go back to PubChem BioAssay (Tox21).

Where “and” joins values, the source holds several entries; their conditions need not be identical. Identical values can stand only once. Some structures have more than one record in an assay (separate samples or runs), and their calls can disagree. Calls of active or inactive are those of the source. Unless noted, calls follow the shape of the dose curve; as a rule, active = well fitted curve in the direction sought with a large enough effect in the repeat runs; inconclusive = weak or mixed curves; inactive = no such curve, though single readings can be large; an effect the other way counts as inactive or inconclusive.

Assay [1] in a line: qHTS assay for identifying genotoxic compounds that show differential cytotoxicity against isogenic chicken DT40 cell lines with known DNA damage response pathways - wild type cell line (AID 743012). Also: nearly all actives have a fitted effect of over 60% in size. Also: potency is read from the fitted curve at half-maximal effect. The essentials:
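Cells (DT40 wild type, 300/well) are treated with DMSO-dissolved compounds after a ~0.5 h pre-incubation and kept 40 h at 37 C/5% CO2. Viability is then measured by CellTiter-Glo luminescence following 30 min at room temperature.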
On the technique in general: Quantitative high-throughput screening tests each substance at several concentrations.

Assay [2] in a line: qHTS assay for identifying genotoxic compounds that show differential cytotoxicity against isogenic chicken DT40 cell lines with known DNA damage response pathways - Rad54/Ku70 mutant cell line (AID 743015). Also: nearly all actives have a fitted effect of over 60% in size. Also: potency is read from the fitted curve at half-maximal effect.
The nature of assay [3]: qHTS assay to identify small molecule antagonists of the androgen receptor (AR) signaling pathway - cell viability counter screen (AID 743033; also: nearly all actives have a fitted effect of over 45% in size; also: potency is read from the fitted curve at half-maximal effect).
A short description of assay [4]: qHTS assay to identify small molecule antagonists of the androgen receptor (AR) signaling pathway using the MDA cell line - cell viability counter screen (AID 743041; also: nearly all actives have a fitted effect of over 45% in size; also: potency is read from the fitted curve at half-maximal effect). The essentials:
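Viability counter screen run alongside the AR antagonist reporter: cells seeded 5 h before compound, R1881 added, 16 h incubation at 37C without CO2, fluorescent CellTiter-Fluor signal quantified.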

The subject of assay [5] is thyroid hormone receptor (rat, GH3 cells). As to the kind of experiment: qHTS assay to identify small molecule agonists of the thyroid receptor (TR) signaling pathway (AID 743066; calls by dose curve).
Assay [6] in a line: qHTS assay to identify small molecule antagonists of the estrogen receptor alpha (ER-alpha) signaling pathway - cell viability counter screen (AID 743074; calls by dose curve;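 also: HEK293 cells carrying ER-alpha-UAS-bla reporter stimulated with 17beta-estradiol; nearly all actives have a fitted effect of over 45% in size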; also: potency is read from the fitted curve at half-maximal effect).
Assay [7] in a line: qHTS assay to identify small molecule antagonists of the estrogen receptor alpha (ER-alpha) signaling pathway using the BG1 cell line - cell viability counter screen (AID 743081).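 Also: compound given together with 17beta-estradiol as the ER stimulus; nearly all actives have a fitted effect of over 45% in size.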 Also: potency is read from the fitted curve at half-maximal effect.
Assay [8] in a line: qHTS assay for identifying genotoxic compounds that show differential cytotoxicity against isogenic chicken DT40 cell lines with known DNA damage response pathways - Rev3 mutant cell line (AID 743014). Also: nearly all actives have a fitted effect of over 55% in size. Also: potency is read from the fitted curve at half-maximal effect.
A short description of assay [9]: qHTS assay to identify small molecule antagonists of the thyroid receptor (TR) signaling pathway - cell viability counter screen (AID 743064). Also: nearly all actives have a fitted effect of over 50% in size. Also: potency is read from the fitted curve at half-maximal effect. An outline of the steps:
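Counter screen for cytotoxicity: compound plus T3 (1 nM final) on GH3.TRE-Luc cells, 23.5 h at 37 °C, then fluorescence viability readout with CellTiter-Fluor.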

For assay [10], the target named is Aromatase (Homo sapiens) (UniProt P11511). As to the kind of experiment: qHTS assay to identify aromatase inhibitors (AID 743083). Also: nearly all actives have a fitted effect of over 55% in size. Also: potency is read from the fitted curve at half-maximal effect.
Chain of Aromatase (Homo sapiens) (P11511 whole entry, looked up): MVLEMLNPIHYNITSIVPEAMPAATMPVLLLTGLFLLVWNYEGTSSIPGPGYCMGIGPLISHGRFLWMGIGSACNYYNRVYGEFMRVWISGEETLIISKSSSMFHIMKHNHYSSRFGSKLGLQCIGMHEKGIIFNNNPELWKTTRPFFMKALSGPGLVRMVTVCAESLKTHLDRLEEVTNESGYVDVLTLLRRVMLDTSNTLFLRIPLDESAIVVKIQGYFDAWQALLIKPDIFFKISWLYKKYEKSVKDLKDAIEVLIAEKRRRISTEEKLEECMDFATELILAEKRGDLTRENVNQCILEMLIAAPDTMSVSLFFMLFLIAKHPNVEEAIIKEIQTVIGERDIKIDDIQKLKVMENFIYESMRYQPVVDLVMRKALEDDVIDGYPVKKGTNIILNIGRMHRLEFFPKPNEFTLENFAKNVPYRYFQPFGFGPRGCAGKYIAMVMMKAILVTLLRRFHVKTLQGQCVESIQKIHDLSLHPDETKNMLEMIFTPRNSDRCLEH
Assay [11] is described as follows: qHTS assay to identify small molecule antagonists of the thyroid receptor (TR) signaling pathway (AID 743065). Also: nearly all actives have a fitted effect of over 55% in size. Also: potency is read from the fitted curve at half-maximal effect. The essentials: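 GH3.TRE-Luc rat pituitary cells carrying two TR response elements driving luciferase were plated for 4 h, given compound plus 1 nM T3 (final), and incubated 23.5 h at 37 C. ONE-Glo luminescence measured reporter inhibition; CellTiter-Fluor fluorescence tracked cytotoxicity.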

The target in assay [12] is Estrogen receptor (Homo sapiens) (UniProt P03372). As to the kind of experiment: qHTS assay to identify small molecule antagonists of the estrogen receptor alpha (ER-alpha) signaling pathway (AID 743069; active = well fitted curve in the direction sought with a large enough effect in the signal ratio in the repeat runs, not every such curve was filed as active; inconclusive = weak or mixed curves, or effect the other way; inactive = no such curve, though single readings can be large or run the other way; the % refers to the signal ratio; also: potency is read from the fitted curve at half-maximal effect). The essentials:
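Estradiol-stimulated ER-alpha-UAS-bla HEK293 cells, 18 hr compound exposure at 37C. LiveBLAzer B/G substrate, 2 hr RT, fluorescence read.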

The target is the same in assay [13]. As to the kind of experiment: qHTS assay to identify small molecule agonists of the estrogen receptor alpha (ER-alpha) signaling pathway (AID 743075; calls by dose curve;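 also: HEK293 GripTite cells with ER-alpha and UAS-driven beta-lactamase reporter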; also: potency is read from the fitted curve at half-maximal effect).
The target is the same in assay [14]. In words: qHTS assay to identify small molecule agonists of the estrogen receptor alpha (ER-alpha) signaling pathway using the BG1 cell line (AID 743079). Also: nearly all actives have a fitted effect of over 20% in size. Also: potency is read from the fitted curve at half-maximal effect. The following applies: BG1Luc4E2 cells, ERE-luciferase agonist, 22 h; activation: at 70.3 µM (top of the series) unless noted.
A short description of assay [15]: qHTS assay to identify small molecule antagonists of the estrogen receptor alpha (ER-alpha) signaling pathway using the BG1 cell line (AID 743080; calls by dose curve;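 also: BG1 cells stimulated with 17beta-estradiol alongside compound; nearly all actives have a fitted effect of over 25% in size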). An outline of the steps: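 After 5 days in phenol-red-free 10% charcoal-stripped FBS medium, BG1-Luc-4E2 cells were seeded, left 24 h at 37 C, co-treated with compounds and 17beta-estradiol for 21.5 h, then assayed for viability and luciferase.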

Chain of Estrogen receptor (Homo sapiens) (P03372 whole entry, looked up): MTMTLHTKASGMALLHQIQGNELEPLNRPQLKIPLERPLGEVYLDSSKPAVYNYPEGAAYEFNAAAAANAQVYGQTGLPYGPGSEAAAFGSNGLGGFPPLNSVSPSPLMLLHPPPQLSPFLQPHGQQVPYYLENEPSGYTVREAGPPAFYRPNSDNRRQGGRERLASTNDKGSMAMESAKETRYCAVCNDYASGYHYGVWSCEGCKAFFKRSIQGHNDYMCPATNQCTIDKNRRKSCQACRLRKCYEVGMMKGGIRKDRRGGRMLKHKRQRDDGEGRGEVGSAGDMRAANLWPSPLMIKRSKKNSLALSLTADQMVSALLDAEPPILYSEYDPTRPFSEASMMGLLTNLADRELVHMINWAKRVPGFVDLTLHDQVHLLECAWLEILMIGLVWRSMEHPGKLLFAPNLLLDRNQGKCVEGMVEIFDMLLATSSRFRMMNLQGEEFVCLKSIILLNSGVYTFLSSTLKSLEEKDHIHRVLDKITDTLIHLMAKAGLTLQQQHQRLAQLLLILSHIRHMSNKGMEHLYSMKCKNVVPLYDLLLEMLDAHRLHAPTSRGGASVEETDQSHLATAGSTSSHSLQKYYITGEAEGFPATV

In the case of `CCCCCCCCCC(CC)c1ccc(S(=O)(=O)O)cc1` (stereo not drawn), the Potency result was “inactive and 18.8 µM (active)” in assay [1]; “inactive and 30.6 µM (active) and 47.2 µM (active)” in assay [2]; “inactive and 43.6 µM (active)” in [6]. The Potency entry in assay [3], in assay [4], in [5] and in assay [7] was “inactive” in each case.

`CCOP(=O)(OCC)OCC`: the Potency entry in [1], in assay [8], in [2], in assay [3], in assay [9] and in assay [5] was “inactive” in each case. Besides, the Potency entry in assay [6], in [7] and in [10] was “inactive” in each case.

For the compound `CC1CC(=O)O1` (stereo not drawn), the Potency result in [1], in assay [8], in assay [2], in assay [3], in [9] and in [11] was “inactive” throughout. The Potency result in [5], in assay [6], in assay [7] and in assay [10] was “inactive” each time.

On to `CC[n+]1c(-c2ccccc2)c2cc(N)ccc2c2ccc(N)cc21`, for which the Potency in [1] is 211 nM (active) and 531 nM (active) and 171 nM (active); in assay [8] it was 376 nM (active) and 841 nM (active) and 96.4 nM (active); in assay [2] it was 298 nM (active) and 750 nM (active) and 85.9 nM (active); in assay [3], 12 µM (active) and 4.88 µM (active); in assay [4], 13.3 µM (active) and 26.6 µM (active) and 30.5 µM (active); in [9] it was “inactive and 54.2 µM (active)”. For the same compound, the Potency in assay [11] is 23.7 µM (active) and 27.2 µM (active); in assay [12], 26.8 µM [inconclusive] (active) and 30.8 µM [inconclusive] (active); in [13] it was 4.25 µM [inconclusive] (active) and 19 µM [inconclusive] (active) and 5.47 µM [inconclusive] (active); in assay [7] it was 54.2 µM (active); in assay [10], 18.8 µM (active) and 26.6 µM (active) and 12.1 µM (active). Also, the Potency result in assay [5], in assay [6], in assay [14] and in assay [15] was “inactive” throughout.

As for `COc1ccc(C=O)cc1OC`, the Potency entry in [1], in assay [8], in [2], in [3], in assay [4] and in assay [9] was “inactive” throughout. Also, the Potency result in assay [5], in assay [12], in assay [6], in [13], in [15] and in assay [7] was “inactive” each time. Further, the Potency result in assay [10] was “inactive”. The Potency result in [14] is “inactive and 6.86 µM (active)”.

For `ClC(Cl)=C(Cl)C(Cl)=C(Cl)Cl`, the Potency entry in [1], in assay [8], in assay [2], in assay [3], in assay [4] and in assay [9] was “inactive” in each case. In addition, the Potency result in assay [5], in assay [12], in assay [6], in [13], in [14] and in assay [15] was “inactive” in each case. Moreover, the Potency entry in assay [7] and in assay [10] was “inactive” each time.

On to `C[C@]12CCC(=O)C=C1CC[C@@H]1[C@@H]2CC[C@@]2(C)[C@H]1CC[C@]2(C)O`, for which the Potency in [1] is 29.8 µM (active) and 26.6 µM (active) and 21.7 µM (active); in assay [8], 26.6 µM (active) and 29.8 µM (active) and 26 µM (active); in [2], 29.8 µM (active) and 26.6 µM (active) and 26.7 µM (active); in [9], “inactive and 61.4 µM (active)”; in assay [11] it was 10.6 µM (active) and 24.5 µM (active); in [13] it was 2.13 µM [inconclusive] (active) and 4.25 µM [inconclusive] (active) and 1.39 µM [inconclusive] (active). For the same compound, the Potency in assay [14] was 376 nM (active) and 106 nM (active) and 179 nM (active). Moreover, the Potency result in assay [3], in assay [5], in assay [12], in [6], in assay [15] and in [7] was “inactive” each time. Further, in assay [10], the Potency result is “inactive”.

As to `CCNc1nc(Cl)nc(NC(C)(C)C#N)n1`, the Potency result in assay [1], in [8], in [2], in [3], in assay [4] and in assay [9] was “inactive” throughout. Besides, the Potency result in assay [11], in [5], in assay [6], in [7] and in [10] was “inactive” throughout.

In the case of `CC(C)=CC1C(C(=O)OCc2cccc(Oc3ccccc3)c2)C1(C)C` (stereo not drawn), the Potency result in assay [1], in assay [8], in [2], in [3], in [4] and in assay [9] was “inactive” in each case. Besides, the Potency entry in assay [5], in [12], in assay [6], in [13], in assay [14] and in assay [15] was “inactive” each time. The Potency result in assay [7] and in assay [10] was “inactive” throughout.
